# Experimental data from PubChem BioAssay AID1347426 (Functional Genomics Laboratory (NCATS/FGL), 2020).
# Screen size: about 31,000 sequences; about 1,400 (4.5%) were called active.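 How the source made its calls: active means median seed-adjusted z-score above 1 or below -1; inactive means the rest.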 The full list was thinned out, with actives kept by preference.
# Assay: Novel Modifiers of Survival Motor Neuron (SMN) Protein: Gene Identification via Genome-wide siRNA Screen
# Conditions: HEK293T SMN2-luciferase reporter, siRNA knockdown, 72 h; actives lie on both sides
# From the text: Spinal muscular atrophy (SMA) is the most common neuromuscular autosomal recessive disorder and one of the leading genetic causes of infant death. SMA results from mutations inducing loss of function or deletion in the survival of motor neuron-1 gene (SMN1), leading to deficiency of the survival motor neuron (SMN) protein. Although a second nearly identical gene, SMN2, is retained in humans, its expression primarily produces an aberrantly spliced isoform that is largely unstable and quickly degraded. We performed a genome-wide RNAi screen using a cell-based reporter assay to identify genes and pathways that modulate SMN protein stability. The screen identified over 200 genes that led to the greatest increase or decrease in luciferase expression.
# Using HEK293T cells stably expressing a luciferase reporter that combines the promoter and splicing based cassettes in tandem with the major portion of the native SMN2 cDNA with luciferase, we performed a genome-wide RNAi screen to identify modulators of SMN protein levels. Luciferase is expressed when full-length SMN protein is generated with luminescence signal proportional to SMN protein levels. Our luciferase-based reporter assay was used to screen Ambion Silencer Select Human Druggable Genome siRNA library (10418 genes, 3 unique siRNAs per gene) using lipid-based reverse transfection.
# Briefly, 1 pmol of each siRNA was spotted to a well of a 384-well plate (Corning, Corning, NY) and 20 microL of serum-free DMEM containing […] of Lipofectamine RNAiMax (Life Technologies, Carlsbad, CA) was then added to each well. Transfected cells were maintained at 37 degrees C in 5% CO2 for 72 hours, 20 microL of ONE-Glo Reagent (Promega) was added to wells for luciferase quantification. Raw luminescence reads were normalized to Ambion(R) Silencer(R) Negative Control #2 siRNA, then log10 transformed. A robust statistical measure of median absolute deviation (MAD) to standardize siRNA activities from each screen. Common Seed Analysis was used to help prioritize clean hits as opposed to those appearing to arise from seed based off-target effects. Candidate modulators were defined as the genes having a MAD score greater than 1.0 or less than -1.0.
row,Sequence,median seed-adjusted z-score
1,CUUCAUCUUUUACACCAUUTT against SLC35B2,-0.313 (inactive)
2,CCCUGUCUAUAAUUUCUUUTT against DGCR8,-0.266 (inactive)
3,UAAUAAUUCUCACUCCUAATT against FZD5,-0.129 (inactive)
4,ACCUGAUGGUGGGCGCAAATT against MYBPC3,0.304 (inactive)
5,GCACUACUCCGAGAAGUUATT against NEK6,-0.674 (inactive)
6,GAGUUAAGGAGGUAGAUGATT against SNX5,-0.141 (inactive)
7,GGCCGGUGUUUGACGACAATT against STK32C,-0.311 (inactive)
8,CCCUCAAGGUACAAACAUUTT against POLD1,-0.715 (inactive)
9,GCCUGACUGUAACACCCAATT against TXN2,0.87 (inactive)
10,CCAAGGAGGUGCACUAUAATT against FHL1,0.574 (inactive)
11,GGAAGUAAAUGUUGUUUUATT against CCL11,-0.221 (inactive)
12,AGCUCAUAGCUGACCCAGATT against ZC3H3,-0.622 (inactive)
13,GAGAUUACAUAAACGGAGATT against PARP11,0.192 (inactive)
14,GCAACAAGACGGAAUUGGATT against SFRS3,2.74 (active)
15,CAGGUAUGGUGAACCGUGATT against YES1,-0.508 (inactive)
16,GGAUGAUAGAGGAAUUGUATT against SKIV2L2,0.642 (inactive)
17,CAACUUCUAUAGUCGAAUATT against TXNDC3,-0.649 (inactive)
18,GCAAGUCGUCUAUUCAGAATT against RRAGD,0.313 (inactive)
19,GCAUGGGUUUUAUUAUAUATT against CCL11,-0.221 (inactive)
20,GGUCAUUAAUUUACAUGAATT against STK17A,0 (inactive)
21,CGGUUGUUAUGACAAUGGATT against FN1,-0.312 (inactive)
22,GAAAGAGCCUGUUACCUAUTT against ACTR1A,1.28 (active)

row,Sequence,median seed-adjusted z-score
1,GCCCUGCGGUACAAUGUCATT against APOBEC2,0.232 (inactive)
2,CCAGCGAGCUGAUCCUCAATT against MYCN,0.00242 (inactive)
3,GCAGGUUCCUUAUCUGUCATT against BIRC5,0.0236 (inactive)
4,GUAUACCGAUUGAUAACCATT against BTAF1,-1.19 (active)
5,GCUCCUUGCUACCAUAGUATT against CCBP2,-0.0896 (inactive)
6,GCCUAUUCAGAACACCAAUTT against TBP,-1.25 (active)
7,GAAUGUCCCUUUAACUGCATT against NFXL1,0.118 (inactive)
8,GGACUUACGUGGAAGUAGATT against PLCB1,0.0735 (inactive)
9,GCAGUUCACCCAUCCAGUATT against THY1,-1.1 (active)
10,GGAACUUCCUGAGAACAUUTT against MAP3K8,-0.533 (inactive)
11,AGACAAUCGUCAUGCAAUUTT against CDC37,0 (inactive)
12,GCAUCAACGCGGGAUUCCATT against TFAP4,-0.0515 (inactive)
13,GGAGUGUGAUCGACCCUCATT against KRTAP5-5,-1.07 (active)
14,CCAGGAGCGAUAACAGUAATT against DAZAP1,0 (inactive)
15,CCAUCUCCUCUGAAACGUATT against RREB1,-0.414 (inactive)
16,CACUCACACCAACCUGUGATT against GNG13,-0.516 (inactive)
17,GGAUGAUGUACUUCUCUCATT against MLNR,-0.038 (inactive)
18,CUACCGUGCAAGUUCAUUATT against CD3D,-0.403 (inactive)
19,GGGUUUUAGUAACCUUAGATT against SUCNR1,0 (inactive)
20,CCACCCUACUAUGCGCACATT against GJA3,0.833 (inactive)
21,GAACAACUCUUGUGAGAUUTT against STC2,-0.00039 (inactive)
22,CAGUGUGGCUGACAACUUATT against SERTAD1,0.376 (inactive)

row,Sequence,median seed-adjusted z-score
1,CCACCGAGCUAACAUCUGATT against MFAP3L,1.03 (active)
2,GGAUCAUGCUGAGAUGCAATT against RASAL2,0 (inactive)
3,CCCAUUUCGGACUCCAAAATT against IRX3,-0.285 (inactive)
4,GGAUAUUGGAUUGCCUAGATT against TCFL5,1.52 (active)
5,GAAGGUUGAUUAUCGUAAATT against BCMO1,0.53 (inactive)
6,GACCCGCUUUCUACCGUUATT against ENTPD4,0.324 (inactive)
7,GGACAGUAGUGUGCAACGATT against LRIT1,-0.611 (inactive)
8,GCAGUGUAUAGAACGAGAATT against RNGTT,-1.55 (active)
9,GAAUGACCAGAGACAUCUATT against INSR,0.172 (inactive)
10,GGACAAUGUUGGGAAUAGATT against GPATCH2,0.0828 (inactive)
11,UACCUGUGGUCAUUCCUUATT against HHATL,0.497 (inactive)
12,CUGUUAUUCUUCAUACCUATT against TAAR8,0.0792 (inactive)
13,GCGUGUCAGCUGUUCAUUATT against OSBPL5,0.638 (inactive)
14,GAAUUUUGUGGUUACACUATT against POLR1D,-0.0409 (inactive)
15,UGCUGUUCGUGGAUUUCAATT against CDX4,0.181 (inactive)
16,AGAUAAGAAUCGCAUGACATT against ARHGAP9,0 (inactive)
17,GGAAUUCUUUGGGCUGAAATT against MMP1,0.205 (inactive)
18,CCACCGAUUUGAUCCCAAATT against NAPSA,-0.336 (inactive)
19,UGAAAUGGAUGAAAACCUATT against SNAP25,0 (inactive)
20,GACCAGAUGUGGACAAUCATT against TAF6,-1.36 (active)
21,GCAUGACCGCUUAUCCCAATT against SLC6A5,-0.204 (inactive)
22,GACUUAACCAAGAGACGUATT against THOC2,-1.22 (active)

row,Sequence,median seed-adjusted z-score
1,GGGCAGAAUUGGAAUGCGATT against CNTNAP4,-0.414 (inactive)
2,CUAAGAGACUAAAUGCAAATT against SUCLG2,-0.619 (inactive)
3,AGAGGAGAGUGGAAUUCCATT against ARID3C,-1.32 (active)
4,GAUACUUUGCCGUCAAUUATT against CA5B,0.317 (inactive)
5,GCGGUACUUUGAGCAGUUATT against P4HA2,0 (inactive)
6,CCCAGUCUGUGAAACCGAATT against JMJD3,0.871 (inactive)
7,GAUUCAUGCAUUGAUCACATT against UBE2Z,0.0572 (inactive)
8,GGUGCUACAUCCUAGAGAATT against SULF2,-0.109 (inactive)
9,GAGGAUUACUAAUUGAUCUTT against CHM,0.743 (inactive)
10,GAGCUUGUAUAUGAAGCUATT against PDCD4,-0.0842 (inactive)
11,CAAGCAUCUUUGUCAAAGATT against PTH2R,-0.492 (inactive)
12,GGUUAGAAGAGGUGUCUAATT against NUMB,-0.599 (inactive)
13,GGAUGUCAACUGUGCUUUUTT against MED24,-2.3 (active)
14,GAGUUAAGUGAUAAGUAUATT against ZNF639,0.182 (inactive)
15,GAUAUGACCGCGAAACCAATT against RPA4,0.132 (inactive)
16,GAAAAACGGUGACCGUCAATT against MYO9B,-0.0287 (inactive)
17,GAACGAGUGAGAGAAUAUATT against TTC9C,-0.571 (inactive)
18,GACAAAUGUUUGGUCAAUUTT against A2BP1,1.17 (active)
19,GAUCUUGGAUGGAUUGCUATT against OCA2,0.457 (inactive)
20,UCAUGAGCCUGAUAAGUGATT against PPP2R5D,0.848 (inactive)
21,GGGACGAUAUUUUAUGCAUTT against AHRR,-0.636 (inactive)
22,GGAUAUCACAGAAGGAUAUTT against ANXA4,-0.0932 (inactive)

row,Sequence,median seed-adjusted z-score
1,GGUUUGUCCCUUCGCUAUATT against LRRTM3,-0.0808 (inactive)
2,GGAGCAUUCUCAUUCGAGATT against CSTF3,0.0879 (inactive)
3,UGGAGUAAAUAGUUCUAAUTT against UBE2V1,0.745 (inactive)
4,GCAGUACACUACCAACAGATT against ALAS1,-1.15 (active)
5,CAGACUCUCCGAUCUCUGATT against NRIP3,-0.699 (inactive)
6,CUGUAAGAUUAAAUCCCAATT against TMTC4,-1.16 (active)
7,GGAACACUUUCUCUCUAGATT against NOD2,0.129 (inactive)
8,CCCAAUAUGUGCGGAUUAATT against DSC3,0.18 (inactive)
9,CGUGGGCUCUAUCUACUAUTT against PUF60,2.26 (active)
10,GGUUCCGAAUCUAUUCCAATT against PLTP,1.09 (active)
11,CGGCUGAUGUUCUCGAAUUTT against BRD3,0.633 (inactive)
12,CGAACGAUUUCCCAAGUUATT against NXF1,-4.46 (active)
13,GGGUAUGAGAUAUGCGGUATT against TYW1,0.201 (inactive)
14,CCGGGAAAUUGAUUAUGCATT against SIN3B,0.509 (inactive)
15,ACUUUGCAAUCGCUCAAAATT against NPTX1,-0.117 (inactive)
16,GGACAACUAUGGUAAGAAATT against TCF7L1,-0.251 (inactive)
17,CCCGGUCACUUCUGAGAAATT against ZNF696,0.17 (inactive)
18,CAUCUUAAGUGUUUUACAUTT against LMO4,-0.067 (inactive)
19,AGCCCAAGGUGGAACAAUCTT against CREM,-2.37 (active)
20,CGGUGGUGAAUGAAAGUCATT against FKBP14,-0.455 (inactive)
